# Reference: PubChem BioAssay AID687016 (The Scripps Research Institute Molecular Screening Center, 2013)
# Values joined by “and” are separate entries in the source; they are usually repeats but may differ in a detail not shown here. Identical values can stand only once. Among all 370,000 compounds or so, about 2,800 (0.76%) were called active. The sample holds actives, similar compounds and a random draw of the others, so the mix is not that of the screen. No stated cut-off is given here; in the data, active means inhibition above about 21%; inactive means the rest. Where a structure was tested more than once in an assay, its records may differ in their call.
# Biological target: E3 ubiquitin-protein ligase UHRF1 (Homo sapiens) (UniProt Q96T88)
# Sequence (Q96T88 whole entry, looked up, the tested form may be a part): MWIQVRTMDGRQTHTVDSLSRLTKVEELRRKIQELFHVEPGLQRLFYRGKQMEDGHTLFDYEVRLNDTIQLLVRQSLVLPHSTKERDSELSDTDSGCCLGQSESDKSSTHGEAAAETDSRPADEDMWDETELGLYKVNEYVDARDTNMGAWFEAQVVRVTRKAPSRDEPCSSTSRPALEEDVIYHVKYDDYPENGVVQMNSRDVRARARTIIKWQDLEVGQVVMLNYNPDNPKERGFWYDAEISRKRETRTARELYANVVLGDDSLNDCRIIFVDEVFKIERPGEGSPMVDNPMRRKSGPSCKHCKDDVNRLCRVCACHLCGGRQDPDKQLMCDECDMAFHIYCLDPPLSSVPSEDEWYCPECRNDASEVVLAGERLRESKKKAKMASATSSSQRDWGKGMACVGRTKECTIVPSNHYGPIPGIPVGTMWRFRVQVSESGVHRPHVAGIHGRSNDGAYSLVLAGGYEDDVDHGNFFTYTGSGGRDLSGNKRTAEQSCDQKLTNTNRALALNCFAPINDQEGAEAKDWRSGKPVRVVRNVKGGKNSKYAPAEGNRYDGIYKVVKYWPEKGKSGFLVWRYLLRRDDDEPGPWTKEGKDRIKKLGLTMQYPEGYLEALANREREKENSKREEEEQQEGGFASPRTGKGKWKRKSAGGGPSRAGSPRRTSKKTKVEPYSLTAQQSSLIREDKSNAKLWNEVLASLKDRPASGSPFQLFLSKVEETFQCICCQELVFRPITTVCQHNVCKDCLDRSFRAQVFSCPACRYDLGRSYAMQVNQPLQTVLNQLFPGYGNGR
# Test: UHRF1 methylated DNA binding inhibitors, primary screen, counter-screen for MBD2 inhibitor project, biochemical, TR-FRET, human UHRF1, single concentration (AID 687016);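 further: UHRF1 SRA domain binding a hemimethylated CpG hairpin DNA probe; 0% = median of test compound wells and 100% = reference inhibitor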
# Conditions: UHRF1 binding to methylated oligo, at 4.4 µM, stronger effect = higher value
row,Compound,inhibition
1,CC(C)(C)Cc1c(C2CCCCC2)nc2ccc(Br)cn12,0.2% (inactive)
2,CCOC(=O)[C@]12CCCC=C1N(Cc1ccc(OC)cc1)C(=O)[C@@H]2CC(=O)NCc1cccs1,0.05% (inactive)
3,COC(CNC(=O)[C@H](Cc1ccccc1)NC1(C(=O)NC2CCCCC2)CCCCC1)OC,-1.65% (inactive)
4,CCN(CC)C(=O)Cn1cc(S(=O)(=O)CC(=O)NCc2ccc3c(c2)OCO3)c2ccccc21,22.7% (active)
5,C=CCN(C)CC#Cc1ccccc1,1.63% (inactive)
6,CCOC(=O)/C(=N\Nc1cc(Cl)ccc1Cl)N1CCN(C)CC1,-0.04% (inactive)
7,COc1ccc(C2Nc3ccccc3C(=O)N2Cc2cccs2)cc1COc1c(C)cccc1C (stereo not given),1.56% (inactive)
8,CCOc1ccc(-n2c(SCC(=O)Nc3cc(C)c(NC(=O)c4ccccc4)cc3OC)nnc2-c2cccs2)cc1,-0.28% (inactive)
9,CN1[C@H](Cc2ccccc2)COc2cccc(N3CCSCC3)c2S1(=O)=O,6.46% (inactive)
10,O=C(N/N=C/c1ccco1)c1ccc(C(=O)N/N=C/c2ccco2)o1,38.3% (active)
11,Cc1cc(C)c2nc(-c3ccco3)cc(C(=O)O)c2c1,73.6% (active)
12,COc1ccc(C(=O)NNc2cc(C)nc(NNC(=O)c3ccc(OC)cc3)n2)cc1,20.7% (active)
13,CCCC1CCC2(CCCN2CCOC(=O)NCc2ccccc2)CC1 (stereo not given),0.86% (inactive)
14,OCCN1CCOCCOCCN(CCO)CCN(CCO)CC1,-0.79% (inactive)
15,O=C(CSc1nc2c(c(=O)[nH]1)CCCC2)N1CCCCC1,4.3% (inactive)
16,Cn1c(=O)c2c(ncn2CC(=O)N2CCN(c3ccccc3)CC2)n(C)c1=O,-2.46% (inactive)
17,Cc1ccc(C(=O)O)cc1-c1ccc(/C=C2\SC(=O)N(CC(=O)Nc3ccc4c(c3)OCO4)C2=O)o1,12.9% (inactive)
18,C=CCN1[C@H](CC(C)C)COc2cccc(N3CCCC3)c2S1(=O)=O,-0.17% (inactive)
19,O=C(Nc1ccc(N2CCN(C(=O)c3cccs3)CC2)cc1)c1cccnc1Cl,-0.07% (inactive)
20,CC(CCN1CCC(C(O)(c2ccccc2)c2ccccc2)CC1)Oc1ccc(Cl)cc1 (stereo not given),1.4% (inactive)
21,CCOC(=O)C1CCN(C(=O)C(C)(C)NC(=O)Nc2ccccc2Cl)CC1,0.18% (inactive)
22,O=C(c1ccccc1)c1ccc(-c2ccccc2C(=O)NC2CCCCN(Cc3ccc(Cl)cc3)C2=O)cc1 (stereo not given),-0.04% (inactive)
23,COc1cccc(N2CCN(CC(=O)N(C)Cc3ccc(F)cc3)CC2)c1,-0.26% (inactive)
24,O=C(Nc1cccc(Cl)c1)OC1CC2CC1[C@H]1CCCCN1[C@H]2Cc1ccccc1 (stereo not given in full),0.5% (inactive)
25,COC(=O)c1cccc(Cn2ccc3ccc(-c4ccc5ccn(C(=O)c6ccccc6C)c5c4)cc32)c1,-1.17% (inactive)
26,NC1=CC(=O)C(=O)c2cccnc21,21.7% (active)
27,COc1ccc(C(=O)COC(=O)c2ccc([N+](=O)[O-])s2)cc1OC,21.7% (active)
28,Cc1ccc(C(=O)COC(=O)CCCC(=O)NC2CCCCC2)cc1[N+](=O)[O-],48.1% (active)

row,Compound,inhibition
1,CO/N=C(\C(=O)N[C@@H]1C(=O)N2C(C(=O)O)=C(COC(C)=O)CS[C@H]12)c1csc(N)n1 (stereo in doubt),9.54% (inactive) and 0.92% (inactive) and 27.5% (active)
2,O=C(NCC(c1cccs1)N1CCOCC1)c1cc(Cl)ccc1[N+](=O)[O-] (stereo not given),29.1% (active)
3,Cc1ccc(Cn2cc(CN3[C@@H](CC(C)C)COc4ccc(Cl)cc4S3(=O)=O)nn2)cc1,-2.98% (inactive)
4,O=C1CC[C@@H](COc2ccc3[nH]cc(-c4ccccc4)c3c2-c2ccccc2)N1,-0.59% (inactive)
5,CC(C)C(=O)N1CCN(c2nc(-c3ccccc3)c3c(c2C#N)CC(C)(C)OC3)CC1,-0.61% (inactive)
6,CCCCNC(=O)C[C@H]1C(=O)N(Cc2ccc(OC)cc2)C2=CCCC[C@@]21C(=O)OCC,5.53% (inactive)
7,CC(=O)c1cccc(-c2cnc3c(NC=O)cc(-c4ccc(N(C)C)cc4)cn23)c1,31.6% (active)
8,O=C(NC1CCCCN(Cc2cccc(C(F)(F)F)c2)C1=O)c1ccccc1I (stereo not given),-2.03% (inactive)
9,CC(=O)c1cccc(-c2cnc3c(NC=O)cc(-c4ccc(N5CCN(C)CC5)cc4)cn23)c1,-0.16% (inactive)
10,O=C(CCCCCN1C(=O)C2C3C=CC(C3)C2C1=O)Nc1ccccn1 (stereo not given),-0.7% (inactive)
11,Cc1ccc(-c2nc3ccc(Br)cn3c2Cc2ccccc2C(F)(F)F)cc1,2.47% (inactive)
12,CC(=O)Nc1nonc1-c1nc2ccccc2n1Cc1ccccn1,54.5% (active)
13,CC(Cc1cccs1)N(Cc1ccc(Cl)cc1)C(=O)c1ccncc1 (stereo not given),26.1% (active)
14,CCC[C@H]1C(=O)CC[C@@]23CCCN2C(=O)CCC[C@@H]13,-3.81% (inactive)
15,Cc1ccc(Cn2nnc3c(=O)n(CC(=O)N4CCCCC4)cnc32)cc1,0.43% (inactive)
16,CCN(CC(=O)Nc1ccc(NC(C)=O)cc1)C(=O)C1CC(=O)N(c2ccc3c(c2)OCCO3)C1 (stereo not given),1.89% (inactive)
17,CCCCn1c(N)c(N(CC(C)C)C(=O)c2cnc(C)cn2)c(=O)[nH]c1=O,-0.01% (inactive)
18,O=C(CSc1nnc(-c2ccccc2)n1Cc1ccco1)Nc1ccccc1-c1ccccc1,-1.14% (inactive)
19,Cc1ccc(S(=O)(=O)NCCC(=O)NNC(=O)C2COc3ccccc3O2)cc1 (stereo not given),-3.3% (inactive)
20,COC(=O)c1cc(S(=O)(=O)N2CCN(C(=O)C3CCCO3)CC2)cn1C (stereo not given),-1.8% (inactive)
21,COCCN(C(=O)c1ccco1)c1nnc(-c2ccc(OC)cc2)s1,-1.02% (inactive)
22,CC(C)CC(COCc1ccc(Cl)cc1)N1CCN(C(=O)c2ccc(C(F)(F)F)cc2)CCC1=O (stereo not given),10.1% (inactive)
23,COc1ccc(Cl)cc1NC(=O)CCS(=O)(=O)c1ccc(Br)cc1,45.2% (active)
24,CCCCn1c(N)c(N(CC(C)C)C(=O)C2CSC3(C)CCC(=O)N23)c(=O)[nH]c1=O (stereo not given),28.1% (active)
25,O=C(Nc1ccccc1C(=O)N1CCCCC1)c1ccco1,3.17% (inactive)
26,CCCC[C@H](C(=O)N(CC)c1ccccc1)[C@@H](O)c1ccc2ccccc2c1,-2.02% (inactive)
27,CCN(CC)CCOc1ccc2c(c1)C(=NNC(=O)c1ccccn1)c1cc(OCCN(CC)CC)ccc1-2,105% (active)
